Data published in the supplement of paper PMC9135407.
Where “and” joins values, the source holds several entries; their conditions need not be identical. Identical values can stand only once. Hit rate of the full screen: of about 5,800 compounds, about 620 (11%) showed activity. Many of the other results were omitted from the sample, so actives are more common in it than they were. Values without a mark were called inactive.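 How the source made its calls: active = score above a cut-off or among the top three wells of a plate; in these data no inactive exceeds 0.85.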

System: primary human hepatic stellate cells (donor 1)
Assay: scaled lipid accumulation score (0 = DMSO-like, 1 = nortriptyline-like); higher = stronger HSC inactivation (lipid re-accumulation), active = hit call of the paper
Settings: 48 h
[1] = library stock concentration: 1 mM
[2] = library stock concentration: 3.33 mM
[3] = library stock concentration: 80 uM
[4] = library stock concentration: 400 uM
[5] = library stock concentration: 2 mM
[6] = library stock concentration: 10 mM

O=C(CCc1ccc(O)c(O)c1)N[C@@H](CC(=O)OCc1ccccc1)C(=O)OCc1ccccc1
scaled lipid accumulation score [1]: ≤ 0

CC1(COc2ccc3c(c2)ncn3-c2ccc3cccc(N4CCC(N)CC4)c3n2)COC1 [listing 1 of 2 here]
scaled lipid accumulation score [2]: 0.869 (active)

COCCOc1ccc2c(c1)ncn2-c1ccc2cccc(N3CCC(N)CC3)c2n1 [listing 1 of 2 here]
scaled lipid accumulation score [3]: ≤ 0
scaled lipid accumulation score [4]: 0.202
scaled lipid accumulation score [5]: 0.523
scaled lipid accumulation score [2]: 0.785
scaled lipid accumulation score [6]: 0.832

NC1CCN(c2cccc(Cl)n2)CC1
scaled lipid accumulation score [6]: 0.62 and 0.499

COCCOc1ccc2c(c1)ncn2-c1ccc2cccc(N3CCC(N)CC3)c2n1 [listing 2 of 2 here]
scaled lipid accumulation score [6]: 0.937 (active)

CC1(COc2ccc3c(c2)ncn3-c2ccc3cccc(N4CCC(N)CC4)c3n2)COC1 [listing 2 of 2 here]
scaled lipid accumulation score [6]: 0.404

COc1c2c(nc3ccccc13)OC(C(C)(O)CO)C2 (configuration not stated) [Dubinidine]
scaled lipid accumulation score: ≤ 0

O=C(O)CCCC=CCC1C(O)CC(O)C1C=CC(O)COc1cccc(C(F)(F)F)c1 [15(S)-Fluprostenol]
scaled lipid accumulation score [1]: ≤ 0

CCCCCCCCC=CCCCCCCCCOCCOP(=O)([O-])OCC[N+](C)(C)C [Oleyloxyethyl Phosphorylcholine]
scaled lipid accumulation score [1]: ≤ 0

CC/C=C\C/C=C\C/C=C\C/C=C\CCCCCCC(=O)OCC [.omega.-3 Arachidonic Acid ethyl ester]
scaled lipid accumulation score [1]: ≤ 0

CCCCCCCCCCCCCCCCCCCCCCCCC(=O)OC [Pentacosanoic Acid methyl ester]
scaled lipid accumulation score [1]: ≤ 0

CCCc1cc(C(=O)c2ccc(-c3ccccc3)cc2)ccc1OCCCN1CCCc2c(OC(C)(C)C(=O)O)cccc21
scaled lipid accumulation score [1]: ≤ 0

CCCCCCCCC=CCCCCCCCCCCCC(N)=O [13-Docosenamide]
scaled lipid accumulation score [1]: ≤ 0

[O-][n+]1cccc(CO)c1
scaled lipid accumulation score [6]: ≤ 0

CCCCC/C=C\C/C=C\C/C=C\C/C=C\CCCC(=O)OC(CO)CO [2-Arachidonoylglycerol]
scaled lipid accumulation score [1]: 0.011

CCCCC/C=C\C/C=C\C/C=C\C/C=C\CCCC(=O)OC(CO)CO [2-Arachidonoyl Glycerol]
scaled lipid accumulation score [1]: ≤ 0

CCCCCCCCCCCCCCCCn1cc[n+](Cc2ccccc2)c1C
scaled lipid accumulation score [3]: ≤ -0.001
scaled lipid accumulation score [4]: ≤ -0.001
scaled lipid accumulation score [5]: ≤ -0.001
scaled lipid accumulation score [6]: 0.213 and 0.435

CCCCCCCCCCCCCCCCn1cc[n+](Cc2ccccc2)c1C [eEF-2 Kinase Inhibitor, NH125]
scaled lipid accumulation score [2]: 0.247

CCCCCCCCCCCCCCCCn1cc[n+](Cc2ccccc2)c1C.[I-]
scaled lipid accumulation score [2]: 0.92 (active)

CCCCCCCCCCCCC[N+](C)(C)Cc1ccccc1 [Benzalkonium chloride]
scaled lipid accumulation score [6]: 0.182
